Test results taken from PubChem BioAssay AID1030 (National Center for Advancing Translational Sciences (NCATS), 2008).
In all, about 220,000 compounds went through this assay and about 16,000 (7.3%) were called active. About 25% were inconclusive and are not listed. The call rests on the fitted dose curve; in most records, active means well fitted inhibition curve with a large enough effect (not every such curve was filed as active); inconclusive means small, poorly fitted or top-dose-only effect, or another doubt; inactive means no such curve, though single readings can be large or run the other way. For the sample, actives were picked, then their nearest neighbours and some compounds at random.

Target: Aldehyde dehydrogenase 1A1 (Homo sapiens) (UniProt P00352)
Assay: qHTS Assay for Inhibitors of Aldehyde Dehydrogenase 1 (ALDH1A1);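 on activity, negative = inhibition: plate controls were no enzyme wells and a reference inhibitor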
Conditions: Purified ALDH1A1, NADH fluorescence, propionaldehyde substrate; series mostly up to 75.3 µM; activity, negative = inhibition: at the top concentration
Potency means the concentration at half of the fitted maximal effect.

Aldehyde dehydrogenase 1A1 (Homo sapiens), sequence (P00352 whole entry, looked up): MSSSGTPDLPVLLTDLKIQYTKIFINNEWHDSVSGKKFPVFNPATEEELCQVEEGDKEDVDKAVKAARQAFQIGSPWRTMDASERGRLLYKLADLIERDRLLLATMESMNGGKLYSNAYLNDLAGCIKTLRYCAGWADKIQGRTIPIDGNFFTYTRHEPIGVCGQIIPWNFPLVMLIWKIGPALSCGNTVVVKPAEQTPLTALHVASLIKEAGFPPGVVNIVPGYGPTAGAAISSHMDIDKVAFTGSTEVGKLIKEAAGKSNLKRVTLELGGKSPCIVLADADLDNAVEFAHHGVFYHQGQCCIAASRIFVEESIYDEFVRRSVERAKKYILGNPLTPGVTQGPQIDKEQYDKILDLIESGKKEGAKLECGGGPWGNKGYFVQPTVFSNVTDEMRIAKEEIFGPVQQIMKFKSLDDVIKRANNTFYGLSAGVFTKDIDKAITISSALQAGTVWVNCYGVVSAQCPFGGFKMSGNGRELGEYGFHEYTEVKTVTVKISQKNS

activity, negative = inhibition, inactive:
Cc1nnsc1C(=O)Nc1cccc(Cl)c1C 3.33%, COc1cccc(C2/C(=C(/O)c3ccncc3)C(=O)C(=O)N2CCCN(C)C)c1 (stereo unspecified) 8.57%, Cc1ccccc1OCCC(=O)OCC(=O)NC(C)c1ccccc1 (stereo unspecified) 4.27%, COc1ccc2ccccc2c1CNc1nnnn1C -6.21%, CC(OC(=O)c1ccccc1N1C(=O)C2C3CCC(C3)C2C1=O)C(=O)c1ccccc1 (stereo unspecified) 20.1%, COc1cc(C=O)c(Br)cc1OCC(=O)NCc1ccccc1 -3.58%, CCOC(=O)c1cccc(NC(=O)CCOc2ccccc2)c1 3.3%, O=C(N/N=C1\CCSC1)c1cc(Cl)ccc1O 5.93%, CCCCc1ccc(NC(=S)NCCCN2CCOCC2)cc1 -12.3%, CCCCCCCC/C=C\CCCCCCCC(=O)NCC(=O)O 4.06%, CCC(CC)NC(=O)/C=C/c1cccc([N+](=O)[O-])c1 -3.2%, O=C(CCNC(=O)c1ccc([N+](=O)[O-])cc1)Nc1ccccc1N1CCOCC1 0.402%, COc1ccc(CCCc2nnc(SCc3nc4ccccc4c(=O)[nH]3)n2C)cc1 -1.66%, Cc1cc(C(C)(C)C)cc(C)c1N 1.92%, Cc1ccc(C)c(-n2cc(CN3CCN(C(=O)c4ncn[nH]4)CC3)c(-c3ccccc3)n2)c1 0.725%, CCn1c(C(C)C)n[nH]c1=S 6.31%, CCc1ccnc(NS(=O)(=O)c2ccc3c(c2)OCCO3)c1 -10.2%, C=CCn1c(Oc2ccc(C(=O)OC)cc2)nc2c1c(=O)n(C)c(=O)n2C 7.05%, CCC(=O)NCc1cc(-c2nn(C)c(=O)c3ccccc23)ccc1OC -15.6%, CCc1ccc(NC(=O)CSc2nc3ccccc3c(=O)n2CCN2CCOCC2)cc1 -6.19%, CN1CCN(C(=O)C2=C[C@H](c3ccc4c(c3)OCO4)C[C@H](OCc3ccc(CO)cc3)O2)CC1 -2.84%, CCCCN(C)C(=O)c1ccc2c(c1)N(CC)C(=O)c1ccccc1S2(=O)=O 8.84%, C#Cc1ccc([C@@H]2C=C(C(=O)O)O[C@H](OCCCCO)C2)cc1 -7.97%, CC(Oc1ccc(Br)cc1Br)C(=O)NC1CCCC1 (stereo unspecified) -5.26%, O=C(NNc1ccccn1)c1ccc(Cl)nc1 -11.2%, OCCNCCOc1ccc(Cl)c(Cl)c1 -8.88%, CC(=O)c1ccc(NC(=S)NC(=O)CC(C)C)cc1 13.6%, O=C(COc1ccccc1)Nc1ccc(N2CCN(C(=O)c3cccs3)CC2)cc1 -11.5%, Cn1c(NN)nc2sc3c(c2c1=O)CCC3 -9.42%, CC(C)CCN1CCN(Cc2ccc(C(F)(F)F)cc2)CC1CCO (stereo unspecified) 0.124%, NC1CCN(O)C1=O (stereo unspecified) -6.54%, Cc1cccc(N2C(=O)CC(SC(N)=Nc3ccccc3)C2=O)c1 (stereo unspecified) 2.23%, Cc1cc(C)c(C2C3=C(Nc4c2c(C)nn4-c2ccccn2)c2ccccc2C3=O)c(C)c1 (stereo unspecified) -2.06%, CC1=C(C)CC(C(=O)NC(C)CCc2ccccc2)C(C(=O)O)C1 (stereo unspecified) -0.644%, CCC(C)(C)NC(=O)C1c2ccccc2Oc2ccccc21 -1.36%, CCSC1=NCCN1S(=O)(=O)c1ccc(F)cc1 -7.78%, CC1(C)NC(=O)N(CCOc2cccc(Oc3ccccc3)c2)C1=O -11.9%, Cc1onc(-c2ccccc2)c1C(=O)N=C(N)c1ccc(Cl)cc1 -1.45%, CCc1ccc(CN2C(=O)c3ccccc3C2C(=O)NCC2CCCO2)cc1 (stereo unspecified) -11.7%, CN(C)CCn1c(=S)[nH]c2ccc(Cl)cc2c1=O 7.33%, CCOc1ccc(C(=O)NC(=S)Nc2ccc(NC(=O)C(C)C)cc2)cc1[N+](=O)[O-] 0.53%, CCC(C)NC(=O)C1c2ccccc2Oc2ccccc21 (stereo unspecified) 7.74%, CC(=O)c1sc(NC(=O)CCCOc2ccccc2C)nc1C 18.5%, CC(=O)Nc1ccc(/C=N/NC(=O)c2cccs2)cc1 3.71%, COc1cccc(CNC(=O)Cc2csc(Nc3nc(=S)[nH]c4ccccc34)n2)c1 3.37%, O=C(Nc1ccc(N2CCN(C(=O)c3cccs3)CC2)cc1)c1cccnc1Cl 0.829%, CC1CC(=O)Nc2ccccc2N1S(=O)(=O)c1cccs1 (stereo unspecified) 6.68%, CCC(C)NC(=O)c1nn(C)c(=O)c2ccccc12 (stereo unspecified) 5.8%, CCc1nnc(NC(=O)c2sc3nc(C)cc(COC)c3c2N)s1 -6.62%, O=C(CCNC(=O)Cn1ccc2ccccc2c1=O)NCCC1=CCCCC1 -8.45%, COc1ccc(C2C(C#N)=C(N)N(c3ncn[nH]3)C3=C2C(=O)CCC3)cc1 (stereo unspecified) -2.36%, COc1cc(OC)cc(-c2nnc(N(C)C(=O)c3ccncc3)s2)c1 -14%, O=C(CSc1ccccc1F)NC1CCS(=O)(=O)C1 (stereo unspecified) 3.62%, COC(=O)C1=C(C)N(c2ccc(Br)cc2)C(=O)/C1=C\c1ccco1 -6.89%, COc1ccc(/C=N/NC(=O)Nc2ccc3nsnc3c2)c(OC)c1 13.8%, COC(=O)CCCC1=CC2=CC(=O)C(C)(OC(=O)c3cccs3)C(=O)C2=CN1c1cccc(C#N)c1 (stereo unspecified) 1.29% [at 13.5 µM], CCOC(=O)N1CCN(CCC(=O)Nc2cc(OC)ccc2OC)CC1 -8.02%, O=C(CSCc1c(F)cccc1Cl)NCC1CCCO1 (stereo unspecified) 2.6%, COc1cc(OC)cc(-c2nc(=S)n3ccsc3n2)c1 10.4%, O=C(CCN1C(=O)/C(=C/c2cccs2)SC1=S)NNC(=O)c1cccc(O)c1 1.24%, O=C(OCc1ccc([N+](=O)[O-])cc1)c1ccccn1 3.86%, Cc1nc([N+](=O)[O-])c(NCCCO)n1Cc1ccccc1 -5.45%, CCNc1nc(-c2cc3ccccc3o2)cs1 3.76%, NS(=O)(=O)c1ccc(CCNC(=O)c2ccc(Cl)cc2[N+](=O)[O-])cc1 5.47%, O=P(O)(CN1CCCCCC1)C1Cc2ccccc2C1 1.42%, CCOC(=O)c1sc(NC(=O)c2ccncc2)nc1C 0.718%, CCOC(=O)C1=C(C)Nc2sc(C(=O)c3ccc(Br)cc3)c(N)c2C1c1ccc(C(=O)OC)cc1 (stereo unspecified) 4.19%, Cc1ccc(/C=N/NC(=O)COc2ccccc2-c2ccccc2)cc1 -3.94%, O=C(Nc1cccc(F)c1)N1C2CCC1CC(O)(c1cccnc1)C2 (stereo unspecified) 2.68%, CC[C@H](C)[C@@H](C(=O)N1CCNCC1)n1cc([C@@H](N)Cc2ccc(O)cc2)nn1 -2.81%, COCCn1c(CN2CCC(Cc3ccccc3)CC2)nc2c1c(=O)n(C)c(=O)n2C 7.1%, CNc1[nH]ncc1[N+](=O)[O-] 11.1%, Nc1ccc(C(=O)OCC(=O)NC2CCCc3ccccc32)cc1[N+](=O)[O-] (stereo unspecified) 3.62%, O=C(O)Cc1ccc(NC(=O)c2cccs2)cc1 15.9%, Cc1ccc(Cl)c(NC(=O)CN(C)CC(=O)Nc2ccc(F)c(F)c2F)c1Cl 8.7%, COc1ccc(N2C(=O)C(CC(=O)Nc3ccccc3)N(Cc3ccc(OC)c(OC)c3)C2=O)cc1 (stereo unspecified) 2.78%, COc1ccc(-n2cnnc2SCC(=O)Nc2cccc([N+](=O)[O-])c2)cc1 5.76%, CN1CCN(c2nc(Nc3ccc(O)cc3)nc3ccccc23)CC1 3.31%, C=CCC1(CC=C)CCCN1C(=O)CC1C(=O)NCCN1Cc1ccccc1OC (stereo unspecified) -3.44%, COc1ccc(Nc2cc(C)nc(-n3nc(C)cc3C)n2)cc1 4.12%, CC1CCCC(NC(=O)c2cccc(N3CCCC3=O)c2)C1C (stereo unspecified) -7.12%, COc1cc(OC)cc(C(=O)NC(=S)N2CCN(c3ccc(C(F)(F)F)cc3[N+](=O)[O-])CC2)c1 2.52%, CNC(=O)NC(=O)C(C)N1CCN(C/C=C/c2ccccc2)CC1 (stereo unspecified) -7.23%, Cc1ccccc1CN1C[C@@H]2C[C@@H](c3ccc4nsnc4c3)N3CCC[C@@]23C1=O 1.38%

Potency, active:
COC(=O)c1ccc2c(=O)n(CC3CCCO3)c(=S)[nH]c2c1 (stereo unspecified) 1.78 µM, CCC(=O)NC(=S)Nc1ccc(NC(=O)c2ccco2)c(Cl)c1 3.55 µM, CCOc1cc(NC(=O)CCl)c(OCC)cc1NC(C)=O 25.1 µM, CCCC(=O)Nc1cccc(NC(=S)NC(=O)C(C)Oc2ccc(Cl)cc2Cl)c1 (stereo unspecified) 10 µM, CCC1CCCCN1C(=O)CSc1nc2c(c(=O)n(C)c(=O)n2C)n1C (stereo unspecified) 12.6 µM, COc1ccc(/C=C/NC(=O)c2ccc(OC)cc2)cc1 2.82 µM, CC(=O)c1nc(N2C(=O)C3CC=C(C)CC3C2=O)sc1C (stereo unspecified) 2.51 µM, CC(CNC(=O)c1ccc(Br)o1)NC(=O)c1ccc(Br)o1 (stereo unspecified) 28.2 µM, S=c1[nH]nc(NCCc2ccccc2)s1 12.6 µM, Cc1ccc(C(=O)CSc2nc3ccccc3c(=O)n2N)o1 28.2 µM, O=C(c1ccco1)N1CCC2(CC1)CCN(c1ncccn1)CC2 25.1 µM, O=C(/C=C/NNC(=O)c1cccc(Br)c1)c1ccccc1 2.82 µM, COc1ccc(-c2nc3c(c4c2C[C@H](c2ccccc2)OC4)CN(C(=O)c2ccco2)CC3)c(C)c1 1.78 µM, O=C(CNS(=O)(=O)c1cccc(C(F)(F)F)c1)Nc1ccccc1F 31.6 µM, CC(C)(C)C(=O)/C(C#N)=C/c1ccc(O)cc1 1.58 µM, O=C(NNC(=S)Nc1ccc(Br)cc1Cl)c1ccco1 12.6 µM, S=C(c1ccc(-c2ccccc2)o1)N1CCCCC1 3.55 µM, COc1ccc(/C=N/NC(=O)c2ccccc2)cc1OS(=O)(=O)c1ccccc1 14.1 µM, O=C1CSC(c2cccc(F)c2)N1c1ccccc1F (stereo unspecified) 14.1 µM, CC/C=C/C/C=C/C/C=C/CCCCCCCC(=O)OCC 1.12 µM, CC(=O)NC(=S)NNC(=O)c1ccc(Br)cc1 11.2 µM, C=CCn1c2ccccc2c2nnc(SCc3[nH]c(=O)[nH]c3C(=O)CCCCC(=O)OCC)nc21 10 µM
